Assay results: the supplement of paper PMC3334620
Over roughly 33,000 sequences, “E-score (-0.5 to 0.5)” has its median near -0.013; the highest 2% begin near 0.3. The entries come from a sample that favours the highest values as a whole.

target: T1, Msn1 (UniProt P22148); test: PBM E-score (8-mer binding enrichment) (E-score (-0.5 to 0.5)); higher = stronger / more preferred TF binding; settings: protein concentration: 200 nM; construct: GST-full length
T1 sequence: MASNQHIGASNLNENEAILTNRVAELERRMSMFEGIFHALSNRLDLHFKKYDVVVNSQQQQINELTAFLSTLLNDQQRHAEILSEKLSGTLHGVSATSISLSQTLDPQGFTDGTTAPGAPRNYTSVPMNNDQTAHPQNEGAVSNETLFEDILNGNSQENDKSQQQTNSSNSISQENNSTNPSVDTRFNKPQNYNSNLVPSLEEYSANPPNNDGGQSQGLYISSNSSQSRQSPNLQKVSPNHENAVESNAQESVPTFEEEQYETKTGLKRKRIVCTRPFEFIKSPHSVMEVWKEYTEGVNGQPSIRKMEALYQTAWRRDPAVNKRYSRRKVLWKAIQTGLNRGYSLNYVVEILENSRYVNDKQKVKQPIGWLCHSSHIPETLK
In short: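 Detection of bound protein used fluorescent anti-GST, with scans normalised by masliner. The proteins were GST-tagged yeast transcription factors applied at about 100-200 nM to universal all-10-mer Agilent arrays made double-stranded by primer extension. Each ungapped eight-base word, pooled with its reverse complement, was scored with an E-score from the Universal PBM Analysis Suite.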

Sequence | PBM E-score
TGTCCAAA | 0.473
AAATATGC | -0.0194
ACATTGTC | 0.411
AATAGGAA | 0.102
AACAAGTC | 0.103
ATATGGAG | 0.12
CTCCGACA | 0.174
GACATAGC | 0.295
ACCGCGTG | -0.118
CTTGTCGC | 0.166
CAGACACA | 0.28
CCTTGTCC | 0.449
CCAATGTC | 0.328
AGAGTCCT | -0.0894
TGGCCAAA | 0.0563
AATGTCAG | 0.254
GTACAATA | 0.332
CATGTCCA | 0.463
AATCCTTA | -0.134
TACACTGA | 0.0723
ATATCTGG | 0.045
CAGATAAG | 0.102
AGCAGACA | 0.0142
CAGACAAC | 0.212
GAGTCCTA | 0.0172

Sequence | PBM E-score
GGCTAAGA | 0.0666
AGGTCCAG | 0.0683
AATGACAG | 0.151
TATATTAA | 0.232
AGTAACGC | -0.119
GTGTCACA | 0.261
ACGACTCC | -0.181
AGCGCGTG | -0.133
AACCGACC | -0.0206
ATTTGTAC | 0.46
ATACATAA | 0.21
GATTAATA | 0.143
ACAGGTGG | -0.0714
GGAGACAA | 0.32
ATCCAGGA | -0.015
CAATTGAG | -0.0282
TAAGCTCA | -0.0986
TCGACAAA | 0.378
CAACGACC | -0.156
CACCATAG | -0.153
GCGATGAC | 0.0728
GAGGGTAC | -0.202
CTCCGGAC | 0.224
GTGACGAA | -0.0509
AATAGGAT | 0.157

Sequence | PBM E-score
AATGTACG | 0.274
CAAATGTA | 0.276
TAAGACAA | 0.395
CATCTCGA | 0.149
ACAGGACT | -0.0485
CGTTACTC | -0.115
ATTTGTAA | 0.169
AGTACTTG | 0.147
ACGGTTCT | -0.0415
ACATTTGG | 0.177
CGTGGAAA | 0.0488
AGCTCACA | -0.111
CGTTGTCC | 0.413
AGATTAAA | 0.309
AGGTCCGG | 0.041
AAGGACAC | 0.449
GCCCGGAA | 0.0421
AGAGCTCT | -0.265
TACATGGA | 0.193
TCGCAAGA | -0.177
GTTGGATA | 0.0207
CCAGCATC | -0.148
AGACAATA | 0.428
TAAGGAGA | -0.255
AAGACAAC | 0.221

Sequence | PBM E-score
ATCCGAGA | 0.187
ATTTACTA | 0.206
CAGGACAG | 0.259
AGTCTGTC | 0.0754
ATGCTGTC | 0.0368
AGCGGACT | -0.229
TATAGATA | 0.0139
AAATGTAT | 0.28
CGAGCACG | -0.175
TAAGAGTA | 0.0785
CCGACATA | 0.215
TACTCGAA | -0.00961
AGAAGCTA | -0.135
GTCGGACA | 0.427
CCATGTCG | 0.239
AATGTCAC | 0.381
CGGACAGA | 0.302
CGGAGGAA | -0.131
CGGAGGAC | 0.0943
ATGTCAGG | 0.158
GGACAAGA | 0.458
ATTCGCTG | 0.00671
ATCGGACA | 0.369
ACAGTCGA | -0.0747
AATTGTGT | -0.0542

Sequence | PBM E-score
TGTATCAA | 0.325
AATATTAT | 0.208
ATCTGTCA | 0.159
GATGTCAC | 0.26
GGATTGGA | 0.0131
CCGGACAC | 0.288
CTGCTCAA | 0.0116
GCCCTTTA | -0.318
CCTGTCCC | 0.282
AATTTCCT | 0.0244
CTCCTTAA | -0.0988
CACATTGA | 0.0276
ATAAATTG | 0.225
ACGTGTCC | 0.455
CGACACAC | 0.0525
GCATCACA | -0.0397
ACAGCCGA | -0.16
GAGCCCGA | -0.128
CGACAGAC | -0.0767
AAGGAGAT | -0.164
CACCCTAA | -0.141
GATGGTCA | -0.0299
AATTGTCT | 0.406
ATGACACC | 0.0663
CGAAGATC | -0.0505

Sequence | PBM E-score
AAACGCCT | -0.0244
GACAAATA | 0.483
AGTCCCAA | 0.17
TAAGTTAA | -0.0568
ATTAAAAC | 0.156
CTATGGAC | 0.257
ACGACAGG | 0.0905
TAGACAGA | 0.177
ATGTCTAA | 0.403
ACAAATCA | 0.266
GTCAGGAC | 0.316
GACATACC | 0.4
TGGGGAAA | -0.0201
CCTATCTA | -0.0647
ATAGATCC | -0.0574
GCGGTACA | 0.0441
AAGTACGA | 0.133
TAGGACTA | 0.257
ACGTCCCG | 0.0295
AATTGTCC | 0.488
ACTGTCAT | 0.0249
CACATATC | 0.0551
ACACATAA | 0.217
CCGTCCTA | -0.0332
GATTCCGC | 0.0634

Sequence | PBM E-score
AGGACACT | 0.358
GCAGCCCA | -0.0983
CTGACATC | 0.143
AATGGTCG | -0.0526
AGGTCTAG | -0.134
CACAAGTC | 0.0697
GTCCGGAA | 0.368
CGAGACAC | 0.183
GCATTTAA | 0.0963
ATTGTACA | 0.242
TGGTACAA | 0.386
CTACATAA | -0.237
ATAGAGCG | -0.0637
ACACCTAC | -0.04
ACAAATCT | 0.308
ACGAGACA | 0.275
GCGACAGA | 0.144
CTGAGAGA | -0.0585
CACTTGTC | 0.408
ACTGTCTG | 0.079
CAGAATAA | 0.0293
CCTTTGTC | 0.367
